Active and inactive are the calls of the source.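 Rule for the calls, unless noted: active = normalized viability below 100% at a tested concentration; inactive = the rest.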

Test [1] is described as follows: kinase inhibitors against Plasmodium liver-stage infection, cell-based, known kinase inhibitor set, luminescence, hepatoma host viability (AID 624392; call rule not given here;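 note: infected cells incubated roughly two days before readout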). The settings on record: Plasmodium liver stage in hepatoma cells, luciferase luminescence, concentration not given here; liver cell % of control: measured here: host liver cell viability; parasite % of control: stronger effect = lower value.

Test [2] can be described thus: modulators of glucocorticoid suppression of NF-kB, cell-based, luciferase, IL-1B stimulus, dexamethasone (AID 624486; call rule not given here;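 for percent of negative control (+Dex): 100% = mean signal of vehicle control wells on the plate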). The settings on record: NF-kB luciferase reporter, IL-1B + dexamethasone, luminescence; percent of negative control (+Dex): actives lie on both sides, concentration not given here; z-score: measured here: IL-1B alone, no Dex.
Test [3] can be described thus: kinase inhibitors altering Pseudomonas killing of worms, whole organism (AID 651566; call rule not given here;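 note: tested at 14 µM; sign flipped so higher z means a lower ratio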). Particulars: C. elegans killed by P. aeruginosa, survival ratio.
A short description of test [4]: activators of macrophage pro-inflammatory response, cell-based, murine, luminescence (AID 652131; call rule not given here). Particulars: murine macrophage pro-inflammatory reporter, stronger effect = higher value.
Test [5] is described as follows: survival rescue of mitochondrial mutant cells in low glucose, primary screen, MELAS cybrids, Rieske KO mouse fibroblasts, CellTiter-Glo (AID 1508586;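 active = mean z-score across replicates of 1.96 or higher in either the MELAS or the Rieske mutant cell line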;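 note: z relative to plate mean and SD of compound and empty wells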). (In ATP-based viability assays light output follows the ATP content of the culture.)
A short description of test [6]: ovarian cancer cell viability with rucaparib, profiling panel, oncology-focused library, rucaparib conditional (AID 1508598). The settings on record: patient-derived ovarian cancer cells, CellTiter-Glo viability, 144 h, stronger effect = lower value.
[7] abbreviates: MELAS cybrid survival, CellTiter-Glo 48 h, stronger effect = higher value.
The mark [8] stands for this setting: Rieske KO mouse fibroblast survival, CellTiter-Glo 72 h.
The mark [9] stands for this setting: at 0.000305 µM, OCI-C5x cells, with rucaparib 10 µM, 100% = cells with rucaparib alone.
The mark [10] stands for this setting: at 0.000305 µM, OCI-C5x cells, without rucaparib.
The mark [11] stands for this setting: at 0.000305 µM, OCI-P5x cells, with rucaparib 20 µM, 100% = cells with rucaparib alone.
The mark [12] stands for this setting: at 0.000305 µM, OCI-P5x cells, without rucaparib.
Setting [13] is: at 0.00122 µM, OCI-C5x cells, with rucaparib 10 µM, 100% = cells with rucaparib alone.
[14] abbreviates: at 0.00122 µM, OCI-C5x cells, without rucaparib.
Where [15] appears, read: at 0.00122 µM, OCI-P5x cells, with rucaparib 20 µM, 100% = cells with rucaparib alone.
The mark [16] stands for this setting: at 0.00122 µM, OCI-P5x cells, without rucaparib.
Where [17] appears, read: at 0.00488 µM, OCI-C5x cells, with rucaparib 10 µM, 100% = cells with rucaparib alone.
Setting [18] is: at 0.00488 µM, OCI-C5x cells, without rucaparib.
[19] abbreviates: at 0.00488 µM, OCI-P5x cells, with rucaparib 20 µM, 100% = cells with rucaparib alone.
Where [20] appears, read: at 0.00488 µM, OCI-P5x cells, without rucaparib.
[21] abbreviates: at 0.0195 µM, OCI-C5x cells, with rucaparib 10 µM, 100% = cells with rucaparib alone.
Setting [22] is: at 0.0195 µM, OCI-C5x cells, without rucaparib.
The mark [23] stands for this setting: at 0.0195 µM, OCI-P5x cells, with rucaparib 20 µM, 100% = cells with rucaparib alone.
Setting [24] is: at 0.0195 µM, OCI-P5x cells, without rucaparib.
The mark [25] stands for this setting: at 0.0781 µM, OCI-C5x cells, with rucaparib 10 µM, 100% = cells with rucaparib alone.
Where [26] appears, read: at 0.0781 µM, OCI-C5x cells, without rucaparib.
Where [27] appears, read: at 0.0781 µM, OCI-P5x cells, with rucaparib 20 µM, 100% = cells with rucaparib alone.
Setting [28] is: at 0.0781 µM, OCI-P5x cells, without rucaparib.
[29] abbreviates: at 0.313 µM, OCI-C5x cells, with rucaparib 10 µM, 100% = cells with rucaparib alone.
[30] abbreviates: at 0.313 µM, OCI-C5x cells, without rucaparib.
The mark [31] stands for this setting: at 0.313 µM, OCI-P5x cells, with rucaparib 20 µM, 100% = cells with rucaparib alone.
Setting [32] is: at 0.313 µM, OCI-P5x cells, without rucaparib.
[33] abbreviates: at 1.25 µM, OCI-C5x cells, with rucaparib 10 µM, 100% = cells with rucaparib alone.
Where [34] appears, read: at 1.25 µM, OCI-C5x cells, without rucaparib.
Where [35] appears, read: at 1.25 µM, OCI-P5x cells, with rucaparib 20 µM, 100% = cells with rucaparib alone.
[36] abbreviates: at 1.25 µM, OCI-P5x cells, without rucaparib.
The mark [37] stands for this setting: at 5 µM, OCI-C5x cells, with rucaparib 10 µM, 100% = cells with rucaparib alone.
The mark [38] stands for this setting: at 5 µM, OCI-C5x cells, without rucaparib.
[39] abbreviates: at 5 µM, OCI-P5x cells, with rucaparib 20 µM, 100% = cells with rucaparib alone.
The mark [40] stands for this setting: at 5 µM, OCI-P5x cells, without rucaparib.

Compound `CCS(=O)(=O)c1ccc(OC)c(Nc2ncc(-c3cccc(C(C)=O)c3)o2)c1` displayed a liver cell % of control in test [1] of 169%. Besides, the parasite % of control in test [1] was 48.2% (inactive). In addition, the percent of negative control (+Dex) in test [2] is 87% (inactive). In addition, the z-score in test [2] is 0.415; in test [3], 0.56 (inactive); in test [4], -0.091 (inactive); in test [5] (setting [7]), 1.14 (inactive); in test [5] (setting [8]), -0.327.
For the compound `NC(=O)Cc1ccccc1Oc1nccc(-c2c(-c3ccc(F)cc3)ncn2C2CCNCC2)n1`, the liver cell % of control in test [1] amounted to 110%. In test [1], the parasite % of control was 160% (inactive). Besides, the percent of negative control (+Dex) in test [2] was 105% (inactive). The z-score in test [2] was 0.475; in test [3] it was -0.78 (inactive); in test [4], 0.598 (inactive); in test [5] (setting [7]), -0.586 (inactive); in test [5] (setting [8]) it was -0.373.
Consider `COc1cccc(-c2cc(F)ccc2[C@H]2Cc3nc(N)nc(C)c3C(=O)N2)n1`, for which the viability (commonly a read-out of living cells in per cent, often relative to untreated cells) in test [6] (setting [9]) is 108% (inactive); in test [6] (setting [10]), 122% (inactive); in test [6] (setting [11]), 108% (inactive); in test [6] (setting [12]), 113% (inactive); in test [6] (setting [13]), 117% (inactive); in test [6] (setting [14]), 135% (inactive). Moreover, the viability in test [6] (setting [15]) was 101% (inactive); in test [6] (setting [16]), 112% (inactive); in test [6] (setting [17]) it was 134% (inactive); in test [6] (setting [18]) it was 141% (inactive); in test [6] (setting [19]), 53.5% (active); in test [6] (setting [20]), 34.2% (active). Moreover, the viability is 93.9% (active) in test [6] (setting [21]); 41.2% (active) in test [6] (setting [22]); 16.9% (active) in test [6] (setting [23]); 8.17% (active) in test [6] (setting [24]); 23.6% (active) in test [6] (setting [25]); 13.1% (active) in test [6] (setting [26]). The viability was 10.3% (active) in test [6] (setting [27]); 7.46% (active) in test [6] (setting [28]); 11.3% (active) in test [6] (setting [29]); 8.63% (active) in test [6] (setting [30]); 6.73% (active) in test [6] (setting [31]); 5.16% (active) in test [6] (setting [32]). Further, the viability in test [6] (setting [33]) is 10.2% (active); in test [6] (setting [34]), 7.01% (active); in test [6] (setting [35]), 5.14% (active); in test [6] (setting [36]), 4.54% (active); in test [6] (setting [37]) it was 9.37% (active); in test [6] (setting [38]), 7.01% (active). Besides, the viability in test [6] (setting [39]) is 4.5% (active); in test [6] (setting [40]), 3.25% (active).
Consider `COc1cccc2c1C(=O)c1c(O)c3c(c(O)c1C2=O)C[C@@](O)(C(C)=O)C[C@H]3O[C@H]1C[C@H](N)[C@H](O)[C@H](C)O1`, for which the viability in test [6] (setting [9]) was 118% (inactive); in test [6] (setting [10]), 110% (inactive); in test [6] (setting [11]), 110% (inactive); in test [6] (setting [12]), 105% (inactive); in test [6] (setting [13]) it was 123% (inactive); in test [6] (setting [14]) it was 101% (inactive). Also, the viability in test [6] (setting [15]) is 99.8% (active); in test [6] (setting [16]), 101% (inactive); in test [6] (setting [17]) it was 125% (inactive); in test [6] (setting [18]), 152% (inactive); in test [6] (setting [19]) it was 99.2% (active); in test [6] (setting [20]), 94.6% (active). The viability was 198% (inactive) in test [6] (setting [21]); 201% (inactive) in test [6] (setting [22]); 84.2% (active) in test [6] (setting [23]); 43% (active) in test [6] (setting [24]); 180% (inactive) in test [6] (setting [25]); 105% (inactive) in test [6] (setting [26]). Moreover, the viability in test [6] (setting [27]) is 74.4% (active); in test [6] (setting [28]), 26.5% (active); in test [6] (setting [29]) it was 101% (inactive); in test [6] (setting [30]) it was 5.28% (active); in test [6] (setting [31]) it was 25.9% (active); in test [6] (setting [32]), 10.5% (active). For the same compound, the viability in test [6] (setting [33]) is 2.76% (active); in test [6] (setting [34]), 1.21% (active); in test [6] (setting [35]) it was 15.7% (active); in test [6] (setting [36]), 5.33% (active); in test [6] (setting [37]), 2.96% (active); in test [6] (setting [38]), 1.85% (active). The viability is 4.23% (active) in test [6] (setting [39]) and 3.15% (active) in test [6] (setting [40]).
Regarding `C=CCNC1=C2C[C@@H](C)C[C@H](OC)[C@H](O)[C@@H](C)/C=C(\C)[C@H](OC(N)=O)[C@@H](OC)/C=C\C=C(\C)C(=O)NC(=CC1=O)C2=O`, the viability in test [6] (setting [9]) is 110% (inactive); in test [6] (setting [10]) it was 101% (inactive); in test [6] (setting [11]), 119% (inactive); in test [6] (setting [12]) it was 124% (inactive); in test [6] (setting [13]) it was 113% (inactive); in test [6] (setting [14]), 108% (inactive). Also, the viability in test [6] (setting [15]) was 126% (inactive); in test [6] (setting [16]), 121% (inactive); in test [6] (setting [17]) it was 110% (inactive); in test [6] (setting [18]) it was 117% (inactive); in test [6] (setting [19]), 122% (inactive); in test [6] (setting [20]), 126% (inactive). The viability is 120% (inactive) in test [6] (setting [21]); 116% (inactive) in test [6] (setting [22]); 119% (inactive) in test [6] (setting [23]); 115% (inactive) in test [6] (setting [24]); 133% (inactive) in test [6] (setting [25]); 112% (inactive) in test [6] (setting [26]). Besides, the viability in test [6] (setting [27]) was 41.9% (active); in test [6] (setting [28]) it was 35.9% (active); in test [6] (setting [29]), 104% (inactive); in test [6] (setting [30]) it was 56.1% (active); in test [6] (setting [31]), 12.5% (active); in test [6] (setting [32]), 8.71% (active). For the same compound, the viability in test [6] (setting [33]) was 28.6% (active); in test [6] (setting [34]), 27.2% (active); in test [6] (setting [35]), 5.52% (active); in test [6] (setting [36]), 5.3% (active); in test [6] (setting [37]) it was 8.53% (active); in test [6] (setting [38]), 8.44% (active).

The record behind these values is PubChem BioAssay.
